This is a sample that favours compounds with a hit; in the whole collection about 2.8% have one here.
S2 tox: Viability Counterscreen for Primary qHTS for Inhibitors of ATXN expression; S2 cells (HEK-293 line with an ATXN2-luciferase reporter) viability, CellTiter-Fluor protease fluorescence, 24 h; Potency, µM (top dose mostly 56.7 µM), actives largely listed as cytotoxic; actives 0.49% (n = 400,000); AID 651635, 2014; also: potency is read from the fitted curve at half-maximal effect; nearly all actives have a fitted effect of over 40% in size
TGFb SMAD3 inh: qHTS for Inhibitors of TGF-b | HepG2 CAGA-GFP TGF-b/SMAD3 reporter, GFP fluorescence, 18 h; TGF-beta stimulated, 500 pg/mL final | actives 1.2% (n = 410,000) | Potency, µM (top dose mostly 46.1 µM), inactives show at the top dose activity, negative = inhibition, hits mostly inhibitors; also: potency is read from the fitted curve at half-maximal effect; % is scaled to controls: 0 for no effect and ±100 for the full control effect; nearly all actives have a fitted effect of over 65% in size
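HEPG2 CAGA-GFP, 1000 cells/well; 2 h settle, 37 C; cpd via pin tool; TGF-b 500 pg/mL final; 18 h, 37 C; GFP imaging ex488/em500-530; %Activity normalised to -TGF-b and +DMSO controls; CRC fit, curve class.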
HepG2 tox: qHTS for Inhibitors of TGF-b: Cytotox Counterscreen; HepG2 CAGA-GFP viability, ATP luminescence, 18 h; Potency, µM (highest dose often 46.1 µM), inactives show at the highest dose activity change, negative = cytotoxicity, most hits filed as cytotoxic; actives 0.76% (n = 410,000); also: potency is read from the fitted curve at half-maximal effect
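HepG2 CAGA-GFP cells (1000/well, DMEM with 1% FBS) received compound, then TGF-beta at 500 pg/mL final, and were incubated 18 hours at 37 degrees C. Viability was read by CellTiter-Glo luminescence. Media-only wells were set as complete cell-killing and DMSO as no toxicity.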
Six1-Eya2 blk: qHTS Assay for Inhibitors of the Six1/Eya2 Interaction; Homeobox protein SIX1 (Homo sapiens) + Protein phosphatase EYA2 (Homo sapiens), …; AlphaScreen GST-Six1/His-Eya2 binding, biochemical; active compounds read low; activity change, % (test concentration not listed); actives 0.56% (n = 360,000); in the data active = activity change below about -65%; inconclusive = mostly about -30% to -63%; also: % is scaled to controls: 0 for no effect and ±100 for the full control effect
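AlphaScreen luminescence read after one hour at 37 °C in darkness. Pin-transferred compounds met GST-Six1 and His-Eya2 protein (5X stock 250 nM/500 nM) plus glutathione donor and Ni-chelate acceptor beads (5X, 50 ug/mL).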
ATXN2 expr inh: Primary qHTS for Inhibitors of ATXN expression; AID 1745845, 2022; actives 0.72% (n = 360,000); HEK-293 ATXN2-luciferase reporter, luminescence, 24 h; Potency, µM (top dose mostly 57 µM), for the others: at the top dose activity change, negative = inhibition, actives largely listed as inhibitors; also: potency is read from the fitted curve at half-maximal effect; % is scaled to controls: 0 for no effect and ±100 for the full control effect; nearly all actives have a fitted effect of over 55% in size
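ATXN2-luciferase reporter cells (luciferase flanked by upstream and downstream ATXN2 gene portions) were treated 24 h at 37 °C with compounds at up to 57 uM. SteadyGlo luminescence gave expression; GF-AFC fluorescence gave viability.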
CtBP-E1A blk: qHTS Assay for Inhibitors of the CtBP/E1A Interaction. actives 0.49% (n = 340,000). activity change, % (no concentration beside the values). CtBP / adenovirus E1A interaction (AlphaScreen). AlphaScreen GST-E1A/His-CtBP binding, 1536-well; active compounds read low. AID 651724, 2012; in the data active = activity change below about -65%; inconclusive = mostly about -30% to -63%; also: % is scaled to controls: 0 for no effect and ±100 for the full control effect
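GST-E1A and His-tagged CtBP (125 nM each as 5X stock) were preincubated with pin-transferred compound for 2 h at 37 °C in the dark, then glutathione donor and nickel acceptor beads were added for 1 h before AlphaScreen reading.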
The depositor's hits bear a star; i = inactive; ? = inconclusive; nt = not tested or not shown; ! = not confirmed by another sample; [ ] = dose if it differs, or a comment. Unless noted, calls follow the shape of the dose curve; as a rule, active = well fitted curve in the direction sought with a large enough effect; inconclusive = small, poorly fitted or top-dose-only effect, or another doubt; inactive = no such curve, though single readings can be large; an effect the other way counts as inactive or inconclusive.

SMILES | S2 tox | TGFb SMAD3 inh | HepG2 tox | Six1-Eya2 blk | ATXN2 expr inh | CtBP-E1A blk
CC12CCC3C(CCC4(O)CC(O)CCC34C=O)C1(O)CCC2C1=CC(=O)OC1 (stereo unspecified) | ? | ? | -39% | 0 | 1.8µM* | 2
Oc1ccc([C@H]2CNCc3c2ccc(O)c3O)cc1O | ? | nt | nt | nt | -20% | nt
CN1CCC(N(C)c2nc(-c3ccc([N+](=O)[O-])cc3)nc3ccccc23)CC1 | i | ? | -123% | -18 | -16% | 20
CCN1CCN(C(=O)Cc2ccc(Nc3ncc(F)c(Nc4ccc(C(=O)Nc5ccccc5Cl)cc4)n3)cc2)CC1 | nt | nt | nt | nt | 24µM* | nt
CN1CC[C@]23c4c5ccc(O)c4O[C@H]2[C@@H](O)C=C[C@H]3[C@H]1C5 | i | nt | nt | nt | 52%[116 µM] | nt
CCOC(=O)[C@]12Cc3cc4ccccc4cc3[C@H]1N(Cc1ccccc1)C(=O)c1ccccc12 | 20µM* | nt | nt | -15 | ? | 0
ClCCN(CCCl)c1ccc(-n2cnc3c(Cl)ncnc32)cc1 | nt | 4% | 2% | -4 | 16µM* | -1
COc1cc(CN2CCc3nc(N4CCN(c5ccccn5)CC4)ncc3C2)cc(OC)c1OC | ? | -31% | -28% | nt | ? | nt
Clc1ccc(C(Cn2ccnc2)OCc2csc3c(Cl)cccc23)c(Cl)c1 (stereo unspecified) | nt | ? | -99% | -3 | 22µM* | -24
Cc1oc(-c2ccc(Cl)cc2)nc1CN1CCC(C(=O)NCCCN2CCN(c3cccc(Cl)c3)CC2)CC1 | nt | 16µM* | -23% | nt | nt | nt
CCOC(=O)[C@]12Cc3cc(Cl)ccc3[C@H]1N(Cc1ccccc1)C(=O)c1cc(OC)ccc12 | 13µM* | nt | nt | -8 | 18µM* | -1
CCOc1ccc(N2C(=O)/C(=C/c3ccco3)C(=O)NC2=S)cc1 | i | ? | -47% | -81* | nt | nt
CN(C)S(=O)(=O)c1ccc(C(=O)NCCSc2c(-c3ccccc3)[nH]c3ccccc23)cc1 | ? | ? | -10% | nt | -36% | nt
CCC1(CCC(C)C)C(=O)NC(=O)NC1=O | i | nt | nt | nt | 5%[116 µM] | nt
CC[C@H]1[C@@H]2C[C@H]3[C@@H]4N(C)c5ccccc5[C@]45C[C@@H](C2[C@H]5O)N3[C@@H]1O (stereo partly specified) | i | nt | nt | nt | nt | nt
C=C1C(=O)O[C@@H]2C[C@@H](C)[C@H]3C=CC(=O)[C@]3(O)C[C@@H]12 | nt | 13µM* | -40% | -5 | ? | 2
C[C@H]1CCCC=CC2C[C@H](O)C[C@@H]2[C@H](O)C=CC(=O)O1 (stereo partly specified) | nt | 0.13µM* | -43% | nt | ? | nt
Oc1ccc2c3c1OC1c4[nH]c5ccccc5c4C[C@@]4(O)C(C2)N(CC2CC2)CC[C@]314 (stereo partly specified) | i | -1% | -9% | -4 | 5% | -3
C[C@]12CCC3C(CC[C@H]4C[C@H](O)CC[C@]34C)C1C[C@@H](O)[C@H]2O (stereo partly specified) | i | -6% | 14µM* | -2 | -16% | 3
Nc1ccccc1C(=O)OCC(O)CO (stereo unspecified) | i | nt | nt | nt | 7% | nt
O=C1NC(=S)N(c2ccccc2F)C(=O)/C1=C\c1cccs1 | nt | ? | -44% | -2 | ? | -1
CCCC[N+]1(C)[C@H]2CC(OC(=O)[C@H](CO)c3ccccc3)C[C@H]1[C@H]1O[C@H]12 (stereo partly specified) | nt | nt | nt | nt | 4% | nt
COc1ccc(CN2Cc3cnnn3-c3ccccc3C2c2ccccc2)cc1 (stereo unspecified) | i | -15% | -1% | -8 | -22% | -21
CN1C2CCC(C)(C)C1CC(OC(=O)C(O)(c1cccs1)c1cccs1)C2 (stereo unspecified) | i | nt | nt | nt | 1% | nt
C[C@H]1O[C@@H](OC2CC[C@]3(C=O)[C@H]4CC[C@]5(C)[C@@H](C6=CC(=O)OC6)CC[C@]5(O)[C@@H]4CC[C@]3(O)C2)CC2OC(C)(C)OC21 (stereo partly specified) | ? | 2µM* | -57% | 2 | nt | nt
SMILES | S2 tox | TGFb SMAD3 inh | HepG2 tox | Six1-Eya2 blk | ATXN2 expr inh | CtBP-E1A blk
O=c1c(C2CC(c3ccc(-c4ccc(Br)cc4)cc3)Cc3ccccc32)c(O)sc2ccccc12 (stereo unspecified) | i | nt | nt | nt | ? | nt
C[C@]12CC[C@H]3[C@@H](CCC4=CC(=O)CC[C@@]43C)[C@H]1CC[C@H]2O | nt | nt | nt | nt | -1% | nt
C[C@]12CCC3C(CC[C@H]4C[C@H](O)CC[C@]34C)C1C[C@@H](O)[C@@H]2O (stereo partly specified) | i | -4% | -8% | 0 | 0% | -4
CN[C@H]1C[C@@H](N)[C@H](O)[C@@H](O[C@@H]2O[C@H](CO)[C@H](O)[C@@H]3OC4(O[C@H]23)O[C@H](C(N)CO)[C@H](O)[C@H](O)[C@H]4O)[C@@H]1O (stereo partly specified) | i | nt | nt | nt | nt | nt
COc1cc(OC)c(OC)cc1CNC(C)C(O)c1ccccc1 (stereo unspecified) | i | -1% | -32% | -2 | -4% | -13
COc1ccc(N2C(=O)/C(=C/c3ccc(OC)c(OC)c3)C(=O)NC2=S)cc1 | i | -3% | 0% | -12 | -11% | 1
Cc1oc(-c2cccc(Cl)c2)nc1CN1CCC(C(=O)NCCCN2CCN(c3ccc(F)cc3)CC2)CC1 | i | ? | -10% | nt | -31% | nt
CC12CC[C@H]3[C@@H](CCC4(O)C[C@H](O)CCC34/C=N/NC(=O)c3ccccc3Cl)C1(O)CCC2C1=CC(=O)OC1 (stereo partly specified) | i | -18% | -6% | -15 | -11% | -10
Clc1ccc(CCC(Cn2ccnc2)Sc2c(Cl)cccc2Cl)cc1 (stereo unspecified) | ? | ? | 13µM* | -14 | ? | -22
CCOC(=O)[C@]12Cc3cc4ccccc4cc3[C@H]1N(Cc1ccccc1)C(=O)c1cc(OC)ccc12 | 32µM* | nt | nt | -13 | 20µM* | -23
O=C1C(=Cc2cn(-c3ccccc3)nc2-c2ccc(OCc3ccc(Cl)cc3)cc2)SC(=S)N1CCS(=O)(=O)O | ? | -14% | -14% | -67* | 7% | ?
C[C@]12CC[C@H]3[C@@H](CCC4=CC(=O)CC[C@@H]43)[C@@H]1CC[C@@H]2OC(=O)CCC1CCCCC1 | i | nt | nt | nt | ? | nt

Bioassay records from PubChem.
